Results on six molecules are retold here after PubChem BioAssay (NCATS).

SMILES strings stand for the structures. Records with an inconclusive call do not appear. The source made the active and inactive calls. Unless noted, calls come from the whole dose curve; as a rule, active = well fitted curve in either direction with a large enough effect (not every such curve was filed as active); inconclusive = small, poorly fitted or top-dose-only effect, or another doubt; inactive = flat fitted curve, though single readings scatter. Some results are limits rather than exact numbers.

Test [1] addresses Lysosomal acid glucosylceramidase (Homo sapiens) (UniProt P04062). Put plainly: Glucocerebrosidase-p2 (AID 348; in the data active = potency below about 10 µM; note: potency is the fitted concentration of half-maximal effect). The note with it: purified GBA, blue fluorogenic substrate, 40 min. A digest of the protocol:
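Normal human glucocerebrosidase (0.2 nM) with blue fluorogenic substrate (80 uM final) in citrate/phosphate pH 5.9 with 10mM sodium taurocholate, 0.01% tween-20; 40 min RT, NaOH/glycine stop; fluorescence Ex 365/Em 440; AC50 from a titration from 0.6 nM upwards.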

Test [2] in a line: AP1 Signaling Pathway (AID 357).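 Note: ME-180 reporter cells stimulated with EGF at its EC50 level; % is set by controls: 0 for no effect and ±100 for the full control effect.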 The note with it: ME-180 AP-1-bla reporter, EGF-induced, beta-lactamase ratio, 5 h; at 7.69 µM (top of the series) unless noted. A digest of the protocol:
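In this screen, ME-180 cells in Opti-MEM with 0.5% dialyzed FBS received EC50 EGF and compound titrations for 5 h. AP-1 reporter beta-lactamase was detected via CCF4 ratio, giving AC50 for positive and negative modulators.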

The target of test [3] is Cytochrome P450 1A2 (Homo sapiens) (UniProt P05177). The test is described as follows: p450-cyp1a2 (AID 410; calls by dose curve; note: potency is the fitted concentration of half-maximal effect;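 for activity change, negative = inhibition: -100% = full effect of reference inhibitor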). As to conditions: recombinant CYP1A2, luciferin-ME demethylation, luminescence; series mostly up to 57 µM. The method in brief:
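20nM CYP1A2, 100uM Luciferin-ME (=Km), 100mM KPO4; cpd 10 min RT; +NADPH regen, 60 min RT; stop/detect 20 min; luminescence. Normalized to furafylline 57 uM = full inhibition.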

A short description of test [4]: NFAT Signaling Pathway (AID 444).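 Note: carbachol stimulus at about its EC50 of 1 µM final; % is set by controls: 0 for no effect and ±100 for the full control effect.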 As to conditions: Jurkat NFAT-bla M1, carbachol, beta-lactamase ratio, 5 h; at 7.69 µM (top of the series) unless noted. A digest of the protocol:
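Jurkat cells with NFAT-driven β-lactamase reporter and co-expressed M1 receptor, stimulated with carbachol (final 1 uM, ~EC50), compound titration, 5 h at 37 °C. CCF4 loaded 1 h at RT; 460/530 nm ratio gave %activity and AC50.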

Test [5] is described as follows: Stat Signaling Pathway (AID 446).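 Note: ME-180 cervical cancer cells given 40 pM IL-6 alongside compound; SIE-controlled beta-lactamase reporter measured as 460/530 nm FRET emission ratio; % is set by controls: 0 for no effect and ±100 for the full control effect.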 The note with it: ME-180 (cervical carcinoma) SIE beta-lactamase reporter, IL-6 stimulated, 5 h; at 7.69 µM (top of the series) unless noted. The method in brief:
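Compound effects on IL-6-induced STAT reporter activity were measured in ME-180 cells. After overnight culture, cells were co-treated with 40 pM IL-6 for 5 hrs before beta-lactamase substrate loading at room temperature.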

Test [6] deals with Mitogen-activated protein kinase 10 (Mus musculus) (UniProt Q61831). The test is described as follows: JNK3 AlphaScreen Assay (AID 530).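 Note: kinase came from lysate of stimulated human HepG2 cells; signal reports phosphorylation of biotinylated GST-cJun 1-79 at Ser73 with 10 µM ATP; % is set by controls: 0 for no effect and ±100 for the full control effect.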 The note with it: JNK3 lysate, c-Jun phosphorylation; series mostly up to 57.1 µM. The method in brief:
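HepG2 lysate (IL-1b/TNFa pre-activated) + biotin-GST-cJun 1-79 + anti-pSer73 cJun; cpd titration, 15 min RT; ATP 10 uM start; Tris pH 7.6, MgCl2, DTT, vanadate; beads in EDTA buffer; AlphaScreen.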

Test [7] addresses Cytochrome P450 3A4 (Homo sapiens) (UniProt P08684). The test is described as follows: qHTS Assay for Activators of Cytochrome P450 3A4 (AID 885; active = well fitted curve in the direction sought with a large enough effect; an effect the other way counts as inactive or inconclusive; note: nearly all actives have a fitted effect of over 65% in size). The note with it: recombinant CYP3A4, Luciferin-PPXE luminescence, 60 min; series mostly up to 57.1 µM. The method in brief: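 CYP3A4 activity: Luciferin-PPXE O-dealkylation, 25uM substrate, 200mM KPO4, RT throughout. Read-out is luciferase luminescence; higher values reflect activation.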

A short description of test [8]: qHTS Assay for Lipid Storage Modulators (AID 1519; calls by dose curve). As to conditions: Drosophila S3 cells, BODIPY lipid droplet/cell ratio, laser cytometry, cells loaded with oleic acid; for activity change, negative = inhibition: at 57.5 µM (top of the series). A digest of the protocol: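 Cells seeded at 5,000 per well were treated with compounds over a concentration series and loaded with oleic acid (400 uM, as added). Lipid droplet fluorescence (488 nm excitation, 500-530 nm channel) was read by laser-scanning cytometry and normalized to 20 uM Triacsin C.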
(In general: qHTS replaces the single test concentration by a dilution series.)

Test [9] is described as follows: Primary qHTS for small molecule stabilizers of the endoplasmic reticulum resident proteome: Secreted ER Calcium Modulated Protein (SERCaMP) assay (AID 1508630; active = well fitted curve in the direction sought with a large enough effect; an effect the other way counts as inactive or inconclusive; note: % is set by controls: 0 for no effect and ±100 for the full control effect). As to conditions: SH-SY5Y GLuc-SERCaMP (Gaussia luciferase released on ER calcium loss) secretion, thapsigargin, luminescence; series mostly up to 38.4 µM. The method in brief: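 The SH-SY5Y reporter protocol was run at 3 concentrations up to 38.3 uM (primary) or 11 concentrations (follow-up): 16 h compound, 100 nM thapsigargin for 4 h, then extracellular luciferase luminescence.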

Test [10] addresses Glucocorticoid receptor (Homo sapiens) (UniProt P04150). Put plainly: GR-EFC Redistribution (AID 451; calls by dose curve; note: potency is the fitted concentration of half-maximal effect). The note with it: CHO-K1 GR-EFC translocation, beta-gal luminescence, 2 h. A digest of the protocol: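 CHO-K1 cells expressing nuclear EA and GR-ED fragments of b-gal; compounds titrated up to 46 uM final, 2 h at 37 C. GR nuclear translocation read as complemented b-gal luminescence after 1 h RT detection.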

The nature of test [11]: Confirmation and Secondary Assay for Modulators of Hemoglobin Beta Chain Splicing at IVS2 654 locus (AID 910; active = well fitted curve in the direction sought with a large enough effect; an effect the other way counts as inactive or inconclusive;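 note: HeLa cells stably carrying EGFP split by mutant beta-globin IVS2-654 intron; % of control where 0% means no effect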). As to conditions: HeLa EGFP-654 splicing reporter, GFP fluorescence, 48 h; series mostly up to 38.3 µM. A digest of the protocol: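 HeLa cells stably expressing EGFP interrupted by β-globin IVS2-654 intron, seeded overnight in Opti-MEM/2% FCS, then treated 2 days at 37 °C. Restored splicing read as total peak GFP intensity per well by laser scanning cytometry (488 nm excitation, 500–520 nm emission); 500 nM antisense PNA as control.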

The nature of test [12]: Confirmation and Secondary Assay for Modulators of Hemoglobin Beta Chain Splicing at IVS2 705 locus (AID 930; active = well fitted curve in the direction sought with a large enough effect; an effect the other way counts as inactive or inconclusive;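 note: HeLa cells stably expressing the EGFP-705 splicing reporter; GFP fluorescence per well restored by corrected splicing of the IVS2-705 intron in EGFP; % of control where 0% means no effect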). As to conditions: HeLa EGFP-705 splicing reporter, GFP fluorescence, 48 h; series mostly up to 38.3 µM. The method in brief:
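Stable HeLa line with EGFP disrupted by mutant beta-globin intron 2 (705). Overnight attachment, then 2 days of compound at 37C, 5% CO2. Signal: peak GFP intensity summed over objects 5-250 µm.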

The target of test [13] is 3',5'-cyclic-AMP phosphodiesterase 4B (Homo sapiens) (UniProt Q07343). Put plainly: qHTS Assay for Inhibitors of PDE-IV (AID 607; active = well fitted activation curve with a large enough effect in the main read-out, with a control signal flat, not every such curve was filed as active; note: % of control where 0% means no effect). As to conditions: HEK293 ACTOne CNG channel cells, membrane potential fluorescence; series mostly up to 22.9 µM. The method in brief: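 ACTOne HEK293 cells carry a modified cAMP-gated CNG channel and express endogenous PDE4; plated 1000 cells/well, compounds up to 22.9 uM final. Membrane-potential dye fluorescence (ex 535/em 590) was read; parental cells received 10 uM forskolin + 100 uM RO 20-1724.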

Test [14] addresses Cytochrome P450 3A4 (Homo sapiens) (UniProt P08684). Put plainly: qHTS Assay for Inhibitors and Substrates of Cytochrome P450 3A4 (AID 884; active = well fitted curve in the direction sought with a large enough effect; an effect the other way counts as inactive or inconclusive; note: potency is the fitted concentration of half-maximal effect; nearly all actives have a fitted effect of over 50% in size). The note with it: recombinant CYP3A4, Luciferin-PPXE luminescence; series mostly up to 57.1 µM. The method in brief:
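Luminescent readout of luciferin produced by CYP3A4 (20 nM) dealkylation of Luciferin-PPXE, 25 uM (its KM). NADPH-driven reaction ran 60 min at RT after 10 min compound preincubation; data scaled to 57 uM ketoconazole as 100% inhibition.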

The mark [15] stands for this setting: measured here: cell count channel max response.
[16] abbreviates: measured here: lipid channel max response.

Sequence of Cytochrome P450 3A4 (Homo sapiens) (P08684 whole entry, looked up): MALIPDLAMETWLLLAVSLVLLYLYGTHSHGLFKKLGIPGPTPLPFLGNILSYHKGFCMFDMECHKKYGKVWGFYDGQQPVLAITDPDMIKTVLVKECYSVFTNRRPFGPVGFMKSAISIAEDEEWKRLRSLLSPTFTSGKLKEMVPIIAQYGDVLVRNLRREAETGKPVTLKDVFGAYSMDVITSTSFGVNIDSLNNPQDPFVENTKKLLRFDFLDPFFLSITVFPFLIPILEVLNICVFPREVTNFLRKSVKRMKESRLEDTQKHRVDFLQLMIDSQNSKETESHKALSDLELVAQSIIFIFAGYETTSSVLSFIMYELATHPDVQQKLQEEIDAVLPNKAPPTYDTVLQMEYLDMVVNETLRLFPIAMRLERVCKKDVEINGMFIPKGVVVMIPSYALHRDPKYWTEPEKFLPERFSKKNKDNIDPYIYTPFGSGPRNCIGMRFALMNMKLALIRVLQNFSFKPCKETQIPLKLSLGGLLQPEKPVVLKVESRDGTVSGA
Sequence of Glucocorticoid receptor (Homo sapiens) (P04150 whole entry, looked up, the tested form may be a part): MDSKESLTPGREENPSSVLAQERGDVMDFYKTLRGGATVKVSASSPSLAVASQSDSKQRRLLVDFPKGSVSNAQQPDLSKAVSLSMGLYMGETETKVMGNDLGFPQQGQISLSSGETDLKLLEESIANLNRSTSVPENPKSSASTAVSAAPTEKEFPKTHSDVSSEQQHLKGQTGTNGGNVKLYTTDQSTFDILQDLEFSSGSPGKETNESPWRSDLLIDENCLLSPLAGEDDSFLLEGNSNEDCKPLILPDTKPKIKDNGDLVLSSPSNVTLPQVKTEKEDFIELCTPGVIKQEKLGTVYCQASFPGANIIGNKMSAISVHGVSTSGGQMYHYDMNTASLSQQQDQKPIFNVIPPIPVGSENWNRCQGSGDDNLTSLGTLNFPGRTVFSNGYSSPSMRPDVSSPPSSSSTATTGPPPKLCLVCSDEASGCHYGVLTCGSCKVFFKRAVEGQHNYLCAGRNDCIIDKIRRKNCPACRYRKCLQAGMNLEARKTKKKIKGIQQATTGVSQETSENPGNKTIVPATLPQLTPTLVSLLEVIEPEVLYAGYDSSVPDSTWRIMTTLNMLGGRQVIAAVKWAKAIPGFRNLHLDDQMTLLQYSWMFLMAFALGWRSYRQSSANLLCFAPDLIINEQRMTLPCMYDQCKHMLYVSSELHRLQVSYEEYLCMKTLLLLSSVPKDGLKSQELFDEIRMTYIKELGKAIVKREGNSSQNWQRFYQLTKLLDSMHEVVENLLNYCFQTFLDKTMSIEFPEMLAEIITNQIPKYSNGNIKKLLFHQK
Sequence of Cytochrome P450 1A2 (Homo sapiens) (P05177 whole entry, looked up): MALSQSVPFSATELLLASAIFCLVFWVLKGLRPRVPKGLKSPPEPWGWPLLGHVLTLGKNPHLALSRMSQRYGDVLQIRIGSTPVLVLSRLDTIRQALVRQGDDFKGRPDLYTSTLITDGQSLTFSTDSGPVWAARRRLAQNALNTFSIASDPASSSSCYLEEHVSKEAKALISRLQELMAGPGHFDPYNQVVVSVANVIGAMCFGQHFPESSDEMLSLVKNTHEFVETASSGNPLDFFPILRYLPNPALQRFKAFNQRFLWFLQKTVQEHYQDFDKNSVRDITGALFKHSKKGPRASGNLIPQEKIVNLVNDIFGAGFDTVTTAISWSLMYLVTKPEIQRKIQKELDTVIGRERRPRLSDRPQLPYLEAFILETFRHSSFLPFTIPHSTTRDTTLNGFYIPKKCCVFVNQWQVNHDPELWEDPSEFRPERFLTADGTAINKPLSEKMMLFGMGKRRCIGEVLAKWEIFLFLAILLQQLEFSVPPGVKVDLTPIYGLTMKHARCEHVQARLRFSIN
Sequence of Lysosomal acid glucosylceramidase (Homo sapiens) (P04062 whole entry, looked up): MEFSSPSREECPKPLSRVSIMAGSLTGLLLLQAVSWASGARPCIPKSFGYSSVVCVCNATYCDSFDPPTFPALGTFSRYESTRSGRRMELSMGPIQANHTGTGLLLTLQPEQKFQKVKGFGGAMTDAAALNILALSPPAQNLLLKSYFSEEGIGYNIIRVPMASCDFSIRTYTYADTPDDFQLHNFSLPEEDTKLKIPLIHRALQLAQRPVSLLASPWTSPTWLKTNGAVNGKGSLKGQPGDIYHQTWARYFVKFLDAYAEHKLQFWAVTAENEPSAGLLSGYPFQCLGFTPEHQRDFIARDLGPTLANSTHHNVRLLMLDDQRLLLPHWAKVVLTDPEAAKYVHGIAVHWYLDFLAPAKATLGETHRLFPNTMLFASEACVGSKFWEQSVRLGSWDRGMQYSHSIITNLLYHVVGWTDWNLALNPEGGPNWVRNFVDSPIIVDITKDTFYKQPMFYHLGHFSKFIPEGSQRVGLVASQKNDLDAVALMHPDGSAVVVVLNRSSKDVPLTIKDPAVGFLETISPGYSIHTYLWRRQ
Sequence of 3',5'-cyclic-AMP phosphodiesterase 4B (Homo sapiens) (Q07343 whole entry, looked up): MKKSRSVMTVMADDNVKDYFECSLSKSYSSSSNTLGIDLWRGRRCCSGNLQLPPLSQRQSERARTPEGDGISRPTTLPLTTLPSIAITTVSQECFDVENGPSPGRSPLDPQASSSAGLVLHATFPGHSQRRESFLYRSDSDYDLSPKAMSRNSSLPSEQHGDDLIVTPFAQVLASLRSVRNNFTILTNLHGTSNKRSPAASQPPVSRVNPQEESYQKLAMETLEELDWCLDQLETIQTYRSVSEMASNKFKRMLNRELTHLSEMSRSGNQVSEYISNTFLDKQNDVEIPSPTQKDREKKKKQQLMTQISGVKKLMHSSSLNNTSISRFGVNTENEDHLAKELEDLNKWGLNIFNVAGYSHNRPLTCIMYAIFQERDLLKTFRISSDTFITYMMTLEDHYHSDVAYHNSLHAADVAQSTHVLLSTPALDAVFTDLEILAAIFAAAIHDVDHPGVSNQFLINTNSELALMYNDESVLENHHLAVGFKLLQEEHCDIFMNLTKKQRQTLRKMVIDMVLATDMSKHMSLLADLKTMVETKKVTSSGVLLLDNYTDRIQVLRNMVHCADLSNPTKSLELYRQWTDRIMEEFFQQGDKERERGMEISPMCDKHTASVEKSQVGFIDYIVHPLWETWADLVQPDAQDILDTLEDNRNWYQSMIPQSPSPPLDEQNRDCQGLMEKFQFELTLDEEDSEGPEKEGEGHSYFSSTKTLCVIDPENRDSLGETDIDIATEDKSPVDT

For the molecule `COc1ccc(NC(=O)N2CC[C@@]3(CCCN(C(=O)c4ccc(OC)cc4)C3)C2)cc1`, the Potency is > 11.4 µM (inactive) in test [1] and 25.1 µM (active) in [3]. The activity change, negative = inhibition is 5.18% (inactive) in [2], 10.5% (inactive) in [4] and 3.11% (inactive) in test [8]. Also, the activity, negative = inhibition in test [5] is 2.5% (inactive). In addition, in test [6], the result was inactive. Besides, the Potency result in test [7] and in test [9] was “inactive” each time. For the same molecule, the max response turned out to be 22% in [8] (setting [15]) and 26.4% in [8] (setting [16]).

For `Cc1cccc(CNc2ncnc3ccc(-c4cccc(C#N)c4)cc23)c1`, the Potency in test [1] is > 11.4 µM (inactive); in test [3] it was 0.631 µM (active); in test [10], > 46 µM (inactive). The activity change, negative = inhibition is -19.4% (inactive) in test [2], -25.8% (inactive) in [4] and 0.488% (inactive) in test [8]. The activity, negative = inhibition in test [5] was -6.66% (inactive). For the same molecule, the molecule was classed as inactive in [6], in test [11] and in test [12]. Besides, the results for the max response in test [8] (setting [15]) and in test [8] (setting [16]) were -20.2% and -19.2%, respectively. Also, the Potency result in test [9] was “inactive”.

`COc1ccc(-n2c(=O)cnc3cnc(Oc4ccccc4)nc32)cc1`: the Potency in test [1] is > 11.4 µM (inactive); in test [3], 15.8 µM (active); in [10], > 46 µM (inactive). Further, the figures for the activity change, negative = inhibition in test [2], in test [4] and in test [8] were -8.13% (inactive), 2.58% (inactive) and 1.98% (inactive), respectively. The activity, negative = inhibition in test [5] was -13.1% (inactive). Besides, the outcome in test [6] was inactive. Further, the Potency result in [7] and in test [9] was “inactive” throughout. The max response amounted to 3.82% in [8] (setting [15]) and 6.57% in [8] (setting [16]).

As for `O=C(c1cnccn1)N1CCC[C@@]2(CCN(c3ccncc3)C2)C1`, the Potency is > 11.4 µM (inactive) in test [1], > 46 µM (inactive) in [10] and 3.16 µM (active) in test [14]. Also, the activity change, negative = inhibition was -3.24% (inactive) in test [2], 1.53% (inactive) in test [4] and 3.16% (inactive) in test [8]. Further, the Potency result in test [3], in [13], in [7] and in [9] was “inactive” throughout. The activity, negative = inhibition in [5] was 5.94% (inactive). Further, the max response in [8] (setting [15]) came to 6.74%; in test [8] (setting [16]) it was 12.1%.

In the case of `Cc1noc(C)c1C(=O)N1CCC2(CCN(Cc3cc(C(F)(F)F)cc(C(F)(F)F)c3)CC2)CC1`, the Potency in test [1] was > 11.4 µM (inactive); in [10], > 46 µM (inactive). Moreover, the activity change, negative = inhibition was -3.69% (inactive) in [2], -22.4% (inactive) in [4] and 2.45% (inactive) in [8]. Besides, the Potency entry in test [3], in [13] and in test [9] was “inactive” in each case. In addition, the activity, negative = inhibition in test [5] is -0.996% (inactive). Moreover, the max response in test [8] (setting [15]) was -5.2%; in test [8] (setting [16]), -1.09%.

For `COc1ccc(NC(=O)N2CC[C@@]3(CCCN(C(=O)c4csnn4)C3)C2)cc1`, the Potency in test [1] was > 11.4 µM (inactive); in test [10] it was > 46 µM (inactive). For the same molecule, the activity change, negative = inhibition in [2] is -1.53% (inactive); in [4], 17.4% (inactive); in test [8], 5.36% (inactive). In addition, the Potency entry in test [3], in test [7] and in test [9] was “inactive” each time. In addition, in [5], the activity, negative = inhibition was 7.84% (inactive). Besides, in test [6], the molecule was called inactive. The results for the max response in test [8] (setting [15]) and in test [8] (setting [16]) were 14.7% and 23.5%, respectively.
